# In PubChem BioAssay (NCI):
# “And” between values parts separate entries of the source, which are not always exact repeats. Equal values may be shown once. This is part of a sample that, as a whole, favours compounds with a hit. Of some 83,000 tested, about 20% had one in any assay.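 Cell lines were cultured in 96-well plates, exposed to a single compound concentration, and assessed for percent growth 48 hours later.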 The source made the active and inactive calls.
# System: NCI-H522 lung
# Experiment: NCI-60 one-dose screen, 48 h (100 = growth as untreated, 0 = no growth, -100 = all killed)
# Conditions: 10 µM
# Protocol: Growth inhibition of the NCI-H522 human Non-Small Cell Lung tumor cell line is measured as a screen for anti-cancer activity. Cells are grown in 96 well plates and exposed to the test compound for 48 hours. Compounds are tested at a single concentration, which is 10^-5 M for most compounds. The reported endpoint is percent growth (GI% or GIPRCNT), where numbers from 0 - 100% represent growth inhibition, and numbers from -100% - 0 represent cell death. For example, a value of 40 represents 60% growth inhibition. A value of 0 means no net growth occurred over the course of the experiment. A value of -40 indicates 40% of cells at the beginning of the experiment died by the end of the experiment. A value of -100 means all cells are dead at the end of the experiment.
# NCI-60 Human Tumor Cell Lines Screen was performed using the standard one-dose NCI protocol, which is described in more detail at https://dtp.cancer.gov/discovery_development/nci-60/default.htm.
# Compounds with GIPRCNT values below 10 were considered active. Activity score was based on GIPRCNT using the following formula: […]
# Score is 0 for GIPRCNT values of 100 or above, 50 for GIPRCNT values of 0, and 100 for GIPRCNT values of -100.
row,SMILES,growth
1,CC(=O)Nc1c2sscc-2n(C)c1=O,-90.8% (active)
2,NC(=O)c1cc([N+](=O)[O-])c(Cl)c([N+](=O)[O-])c1Cl,-82.4% (active)
3,O=C1C(=O)c2ccccc2-c2ccccc21,-58.5% (active)
4,ClCc1ccc2ccccc2n1,95.4% (inactive)
5,C[C@]12CC[C@H]3[C@@H](CCC4=CC(=O)CC[C@@H]43)[C@@H]1CC[C@@H]2OC(=O)N(CCCl)N=O,39.7% (inactive)
6,O=C1CCC(=O)N1SC(Cl)(Cl)Cl,80.4% (inactive)
7,CCCCCCCC[N+]12CN3CN(CN(C3)C1)C2,97.9% (inactive)
8,CC12OOC(c3ccccc31)c1c2ccc2ccccc12 (stereo not given),-91.2% (active)
9,COc1ccccc1[As]=[As]c1ccccc1OC (stereo not given),-80.6% (active)
10,CC1CCC2(OC1)OC1C(O)C3C4CCC5CC(OC6OC(CO)C(OC7OC(CO)C(O)C(OC8OCC(O)C(O)C8O)C7OC7OC(CO)C(O)C(OC8OC(CO)C(O)C(O)C8O)C7O)C(O)C6O)C(O)CC5(C)C4CCC3(C)C1C2C (stereo not given),-71.4% (active)
11,CCOP(=O)(OCC)/C(C#N)=C/c1ccc(Br)cc1,89.7% (inactive)
12,Cc1cc([N+](=O)[O-])c2ccccc2[n+]1[O-],-38.1% (active) and -83% (active)
13,Cn1c(O)c(N=O)c(=O)n(C)c1=O,91% (inactive) and 74.7% (inactive)
14,COc1cc([N+](=O)[O-])c2ncccc2c1[N+](=O)[O-],-47.9% (active)
15,COc1cc(/C=C\[N+](=O)[O-])ccc1O,-37.6% (active) and 87.2% (inactive)
16,C[CH2][Hg][S]c1ccccc1C(=O)O,-77.2% (active)
17,COC(C(=O)C(O)C(C)O)C1Cc2cc3cc(OC4CC(OC(C)=O)C(OC5CC(O)C(OC)C(C)O5)C(C)O4)cc(O)c3c(O)c2C(=O)C1OC1CC(OC2CC(OC3CC(C)(O)C(OC(=O)C(C)C)C(C)O3)C(O)C(C)O2)C(O)C(C)O1 (stereo not given),-60.9% (active)
18,COc1ccc(/C=C\[N+](=O)[O-])cc1OC,80.6% (inactive) and 75.6% (inactive)
19,COc1ccc2c(ccc3oc([N+](=O)[O-])cc32)c1,-52% (active)
20,Cc1cc(C)c(C[N+](C)(C)C)c(C)c1C,-39.5% (active)

row,SMILES,growth
1,N#CCc1ccccc1,99.4% (inactive)
2,COc1cc([C@@H]2c3cc4c(c(O)c3C[C@H]3COC(=O)[C@@H]32)OCO4)cc(OC)c1OC,-25% (active)
3,CN(C)CC1(N)C(=O)NC(=O)NC1=O,96.4% (inactive)
4,COc1cc(/C=C(/C)[N+](=O)[O-])ccc1O,-78.2% (active) and -84.9% (active)
5,[Cl][Sn]([c]1ccccc1)([c]1ccccc1)[c]1ccccc1,-82.2% (active)
6,S=C=NCCc1ccccc1,44.1% (inactive)
7,COC12C(COC(N)=O)C3=C(C(=O)C(C)=C(N)C3=O)N1CC1C2N1C (stereo not given),17.7% (inactive)
8,O=C(CBr)Nc1ccc(Cl)cc1,-67.2% (active)
9,COC(=O)C1C(O)C(C)C(O)C(C)/C=C\C=C(C)C(=O)Nc2c(C)c(OC(C)=O)c3c(c2O)C(=O)C(C)=C2OCOC(=C23)C(C)=CC(C)(O)C(O)C(C)C1O (stereo not given),59.1% (inactive)
10,C#CC1(O)CCC(C(C)(C)C)CC1 (stereo not given),122% (inactive)
11,C=NCC#N,68.8% (inactive) and 103% (inactive)
12,[Cl][Hg][c]1ccc(Cl)s1,-98.1% (active)
13,Cc1ccc(NC(=O)CBr)cc1,-55.6% (active)
14,[O-][n+]1ccccc1S,-34.7% (active)
15,Cc1ccc(C(=O)C2C(c3ccccc3)N2C2CCCCC2)cc1 (stereo not given),90.5% (inactive) and 75.5% (inactive)
16,CCOP(=O)(OCC)C(O)c1ccccc1Cl (stereo not given),95.7% (inactive)
17,Cc1cc(C(C)(C)c2ccc(O)c(C)c2)ccc1O,83.8% (inactive)
18,CC[C@@H](C)[C@@H]1NC(=O)C(NC(=O)C(CC(C)C)N(C)C(=O)C2CCCN2C(=O)C(C)O)C(C)OC(=O)C(Cc2ccc(OC)cc2)N(C)C(=O)C2CCCN2C(=O)C(CC(C)C)NC(=O)C(C)C(=O)C(C(C)C)OC(=O)C[C@H]1O (stereo not given in full),-43.2% (active)
19,CC/C(=C/c1ccc(OC)cc1OC)[N+](=O)[O-],-41.7% (active)
20,O=C1C=Cc2ccccc2C1=O,47.2% (inactive)
